Experimental data taken from PubChem BioAssay AID651718 (The Scripps Research Institute Molecular Screening Center, 2012).
In all, about 360,000 compounds went through this assay and about 2,700 (0.75%) were called active. Cut-off read from the data, not from the text of the source: active = inhibition above about 4.5%; inactive = the rest. Shown is part of a subset that was picked to be rich in actives.

Test system: Methionine sulfoxide reductase A (Bos taurus)
Experiment: bovine MsrA enzyme inhibitors, primary screen, biochemical, absorbance, HTS (AID 651718);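 note: 0% = vehicle wells with enzyme and 100% = reference inhibitor wells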
Conditions: purified bovine MsrA, absorbance read-out; at 15.5 µM; stronger effect = higher value

inhibition, inactive:
Cc1nc2ccccn2c(=O)c1NC(=O)c1ccc(Br)o1 2.43%
O=C1C=C(c2cccc(Cl)c2O)C[C@@H](c2ccc(F)cc2)C1 -0.68%
Cc1ccc(C(=O)NC2CCCC(C)C2C)cc1S(=O)(=O)N1CCCCC1 (stereo not given) -0.29%
C=CCN=C1NC(c2ccccc2)C(C(=O)OC)=C(C)N1Cc1ccc(C(F)(F)F)cc1 (stereo not given) -1.03%
Brc1cc(/C=N/n2cnnc2)oc1Br 2.05%
CCOc1ccccc1/C=N/NC(=O)CNC(=O)COc1ccccc1 0.86%
COC(=O)c1ccc(CN2C(=O)[C@]3(OCCC=C[C@H]3C)c3c(Br)cccc32)cc1 1.8%
O=C(Nc1cccc(F)c1)[C@@H]1CCCN1 0.99%
CCN1C(=O)N[C@@H](CCc2ccccc2)C(C(=O)OC)=C1C 0.27%
COc1ccc(CCNC(=S)NC(=O)/C=C/c2ccc(C)cc2)cc1OC 0.54%
CCCCC(=O)Nc1ccccc1N1CCN(c2ccc(F)cc2)CC1 -1.12%
CN(CCO)c1ccc(/C=N/Nc2nncc3ccccc23)cc1 2.64%
CCCN1C(=O)c2[nH]nc(-c3ccccc3)c2C1c1ccccc1 (stereo not given) 0.64%
CC1CCN(C(=O)c2ncn3c2C(=O)N[C@@H](C)C3)CC1 0.14%
COc1ccc(-c2ccc(OC(=O)NC3CCS(=O)(=O)C3)cc2)cc1 (stereo not given) -0.4%
C/C(=N\NC(=S)NC1CCCCC1)c1ccc(C)o1 2.23%
COc1cc(C=NC2CCCCC2)ccc1O 3.96%
OC(c1ccccc1)(c1ccccc1)C1CCN(CCCOc2ccc(-c3ccsc3)cc2)CC1 0.25%
CSC1=NCCN1C(=O)c1ccc(S(=O)(=O)N2CCOCC2)cc1 0.32%
CN1CCCCC(NC(=O)C(C)(C)C)C1=O (stereo not given) 0%
CCn1ncc(Br)c1C(=O)Nc1cc(C)ccc1F 0.75%
COc1ccccc1Cc1c(-c2ccc(F)cc2)nc2ccc(C)cn12 -0.14%
O=C(NCCc1nnc2ccc(SCC(=O)N3CCOCC3)nn12)c1ccccc1 -0.18%
Cc1sc2c(c1C)c(=O)n(-c1ccccc1)c1nncn21 0.74%
Cc1[nH]c2ccccc2c1CC(=O)Nc1ccc(Nc2cccnc2)c(-c2cccc(Cl)c2)c1 0.91%
Cc1cc2c(=O)n(CC(=O)NCC(=O)Nc3ccc(C(C)C)cc3)cnc2s1 -2.15%
CCOC(=O)/C(C#N)=C\c1c(C)cc(C)c(COC(C)=O)c1C 0.74%
CC(C)CC(CCc1ccccc1)OS(N)(=O)=O (stereo not given) 0.27%
COC(=O)C1=C(C)NC(=S)NC1c1ccc(OC)cc1 (stereo not given) 0.87%
COc1ccccc1CCn1cnc(-c2ccccc2)c1C(C)C 0%
COC(=O)[C@]12C[C@H](CC(=O)NCc3ccccc3)C(=O)N(CCC3=CCCCC3)C1=C[C@H](C(C)(C)C)O[C@@H]2C 0.95%
NC(=O)c1ncn([C@@H]2O[C@H](C(=O)O)[C@@H](O)[C@H]2O)n1 0.08%
CC(C)c1ccc(/C=C2\NC(=O)NC2=O)cc1 1.9%
COc1ccc(C2=NS(=O)(=O)N(C)C(C(=O)NC(C)c3ccccc3)=C2)cc1 (stereo not given) 4.29%
COc1ccc(-n2nnnc2SCC(=O)c2ccc(OC)c(OC)c2)cc1 1.76%
CCn1cnc2scc(-c3ccc(C)c(C)c3)c2c1=O 0.83%
COc1ccccc1CC1(C)C(=O)Nc2ccc(OC(F)(F)F)cc21 (stereo not given) -0.13%
Cc1ccc(C(=O)N/C(=C/C=C/c2ccccc2)C(=O)NCc2ccco2)cc1 3.44%
CCCCOCC1CN(CCCC)S(=O)(=O)c2c(Oc3ccc(F)cc3)cccc2O1 (stereo not given) 0.09%
COC(=O)C1=C(C)N(Cc2cccc(C(F)(F)F)c2)C(=NCc2cccc(C(F)(F)F)c2)NC1c1ccccc1C(F)(F)F (stereo not given) -1.33%
CC(=O)N1N=C(c2ccccc2)OC1c1cccnc1 (stereo not given) 0.4%
O=C1Nc2ccccc2C1=NN=Cc1ccco1 0.16%
Nc1nnnn1/N=C/c1cccs1 0.3%
CCCCCCCCN1C(=O)[C@@H](CC(=O)NCc2ccccc2)C[C@@]2(C(=O)OC)C1=C[C@H](C(C)(C)C)O[C@@H]2C 0.32%
Cc1c(C(=O)OC(C)C)sc(NC(=O)c2cccnc2)c1C#N 0.08%
CCCCCCCCN1C(=O)[C@@H](CC(=O)NCc2ccc(C)o2)C[C@@]2(C(=O)OC)C1=C[C@H](C(C)(C)C)O[C@@H]2C -0.4%
CC(C)OP(=O)(OC(C)C)C(Nc1ccccc1)c1cccc([N+](=O)[O-])c1 (stereo not given) 1.56%
CCOc1cc(/C=C2\C(=N)N3N=C(C)SC3=NC2=O)ccc1OCCOc1ccccc1 -1.53%
COc1cccc(-c2cc(CNC(=O)[C@@H](Cc3ccccc3)NC(=O)[C@H]3O[C@@H](n4cnc(C(N)=O)n4)[C@H](O)[C@@H]3O)no2)c1 -0.49%
O=[N+]([O-])c1ccccc1/C=N/n1c(COc2ccccc2)n[nH]c1=S 0.65%
O=C(Nc1ccccc1N1CCOCC1)c1ccncc1 1.2%
CN[C@H]1C[C@H]2c3[nH]c4c(-c5ccccc5)cccc4c3CCN2C(=O)[C@H]1[C@H](C)O 0.9%
Cc1cc2c(C)nc(N/N=C/c3ccccc3)nc2o1 3.05%
COc1ccc(/C=C(\NC(=O)c2ccccc2)C(=O)NCCN2CCOCC2)cc1OC 2.05%
C=CC[C@]12C[C@@]3(O[C@H](c4ccc(C(F)(F)F)cc4)N=C3C[C@H](c3ccc(OC)cc3)[C@H]1C)N(C1CCN(Cc3ccccc3)CC1)C2=O 0.32%
O=C(Nc1c(Cl)c(C2CC2)nn1-c1ccccc1)C(Cl)(Cl)Cl -0.78%
COc1ccc(N2C(=O)C3C(C2=O)C(C(=O)c2ccccc2)N2CCCC32)cc1 (stereo not given) 1.03%
COC(=O)N1Cc2ccnnc2CC1c1ccccc1Br (stereo not given) -0.9%
O=C(CC(=O)c1cccnc1)c1ccccc1 2.87%
Cc1ccc(C)c(NC2=NCC(=O)N2c2ccc3c(c2)OCCO3)c1 0%
Cc1ccc(S(=O)(=O)Nc2nc(C)cc(-n3nc(C)cc3C)n2)cc1 -0.42%
CC(=NNC(=O)c1ccncc1)c1ccc(Cl)c(Cl)c1 -0.76%
CSc1nc2c(c(=O)[nH]1)C(c1cccc(Cl)c1Cl)CC(=O)N2 (stereo not given) -1.13%
CN1C(=O)C2CC(O)C(SC3CC4C(=O)N(C)C(=O)C4CC3O)CC2C1=O (stereo not given) -0.2%
COC(=O)[C@]12C[C@H](CC(=O)NCCCCc3ccccc3)C(=O)N(Cc3ccc4c(c3)OCO4)C1=C[C@H](C(C)(C)C)O[C@@H]2C 1.75%
Cc1[nH]c2ccccc2c1/C=N/NC(=O)CNC(=O)c1ccc2c(c1)OCO2 2.56%
Cc1cc(C)c(S(=O)(=O)NCCCN2CCOCC2)cc1Br -0.29%
Cc1ccc(/C=N/NC(=O)Cn2nc(C)c(Br)c2C)o1 1.58%
Oc1c(C(c2ccco2)N2CCC3(CC2)OCCO3)sc2ncnn12 (stereo not given) 1.08%
CCOc1ccc(/C=N\NC(=O)c2c(C)nc3cc(C)ccn23)cc1 3.14%

inhibition, active:
CCc1nnc(NC(=O)/C=C/c2ccc(C)o2)s1 5.52%
CCCc1nc(SCC(=O)N2CCCC2)c2c(=O)n(C)c(=O)n(C)c2n1 5.22%
COc1ccc(/C=C2\SC(=O)N(CCC(=O)NC3CCS(=O)(=O)C3)C2=O)cc1 (stereo not given) 7.15%
O=C(N/N=C/c1ccc2c(c1)OCO2)c1ccc(Cn2cc([N+](=O)[O-])cn2)o1 6.14%
Cn1c(=NC(=O)c2cnccn2)sc2ccccc21 6.75%
Clc1cccc(-c2nc3nc4ccccc4nc3n2Cc2ccco2)c1 4.87%
CSc1ccc(/C=C2\NC(=O)NC2=O)cc1 7.41%
CCOC(OCC)c1ccc(/C=C\c2nccc(N)n2)cc1 4.82%
O=C(Oc1c(-c2ccco2)oc2ccccc2c1=O)c1cccnc1 5.77%
COc1ccc(/C=C/C(=O)Nc2cccnc2)cc1OC 5.32%
C/C(=N\Nc1ccc(S(N)(=O)=O)cc1[N+](=O)[O-])c1cccs1 4.74%
COc1cccc(C2=CC(=O)C[C@H](c3ccc(F)cc3)C2)c1OC 6.7%
CCc1nnc(NS(=O)(=O)c2ccc(NC(=S)NC(=O)/C=C/c3cccs3)cc2)s1 4.76%
COc1cc2cc(C(=O)N/N=C/c3cccc(OC)c3OC)[nH]c2cc1OC 5.39%
Cc1occc1C(=O)N/N=C/c1ccc(-c2cccc([N+](=O)[O-])c2)o1 4.99%
NC(=S)N/N=C/c1ccc([N+](=O)[O-])cc1 5.41%
O=C(O)CC1S/C(=N\N=C/c2ccccc2O)N(c2ccc(O)cc2)C1=O (stereo not given) 4.57%
O=S1(=O)N=C(N(CCO)/N=C/c2ccccc2F)c2ccccc21 5.01%
O=C(CNC(=O)C1COc2ccccc2O1)N/N=C/c1cc(Br)c(O)c(Br)c1 (stereo not given) 4.96%
COc1ccc(C(=O)CSc2nc(C)cc(C)n2)cc1[N+](=O)[O-] 11.2%
